Drawing on PubChem BioAssay (EPA / NIEHS), this text covers outcome and AC50 for 40 compounds.

Activity calls are given as the source filed them. The calls were made as follows: active = hit-call score of the fitted dose curve at least 0.9, where 1 is the maximum; inactive = score below 0.9.

The term AC50 denotes the concentration at which the activity in the assay is half-maximal.

In this experiment the target is Paired box protein Pax-6 (Homo sapiens) (UniProt P26367). Briefly: ATG_Pax6_CIS: Attagene CIS-FACTORIAL HepG2 Assay for human Paired Box 6 (PAX6) (AID 2282956). Conditions: HepG2 CIS-FACTORIAL PAX6 reporter transcription, RNA readout; actives raise or lower the signal. As to the method: ATG_CIS is a cell-based, multiplexed-readout assay that uses HepG2, a human liver cell line, with measurements taken at 24 hours after chemical dosing in a 24-well plate.ATG_Pax6_CIS is one of 52 assay component(s) measured or calculated from the ATG_CIS assay. It is designed to make measurements of mRNA induction, a form of inducible reporter, as detected with fluorescence intensity signals by Reverse transcription polymerase chain reaction (RT-PCR) and Capillary electrophoresis technology.Data from the assay component ATG_Pax6_CIS was analyzed into 1 assay endpoint. This assay endpoint, ATG_Pax6_CIS, was analyzed with bidirectional fitting relative to DMSO as the negative control and baseline of activity. Using a type of inducible reporter, measures of mRNA for gain or loss-of-signal activity can be used to understand the reporter gene at the transcription factor-level as they relate to the gene PAX6. Furthermore, this assay endpoint can be referred to as a primary readout, because this assay has produced multiple assay endpoints where this one serves a reporter gene function. To generalize the intended target to other relatable targets, this assay endpoint is annotated to the dna binding intended target family, where the subfamily is paired box protein.
Sequence of Paired box protein Pax-6 (Homo sapiens) (P26367 whole entry, looked up): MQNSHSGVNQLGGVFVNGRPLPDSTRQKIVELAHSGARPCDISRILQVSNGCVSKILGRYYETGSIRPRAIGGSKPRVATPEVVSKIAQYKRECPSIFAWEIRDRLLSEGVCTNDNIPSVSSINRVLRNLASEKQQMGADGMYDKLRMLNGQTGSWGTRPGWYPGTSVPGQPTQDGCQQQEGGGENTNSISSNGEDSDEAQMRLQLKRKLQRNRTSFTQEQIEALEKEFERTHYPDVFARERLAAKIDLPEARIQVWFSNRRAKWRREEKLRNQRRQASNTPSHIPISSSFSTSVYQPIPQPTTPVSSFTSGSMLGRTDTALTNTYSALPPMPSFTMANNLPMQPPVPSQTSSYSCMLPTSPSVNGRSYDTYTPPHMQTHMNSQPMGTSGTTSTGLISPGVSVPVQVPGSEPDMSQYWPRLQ
Human liver HepG2 cells are transiently transfected with multiple reporter transcription units (MRTUs) in 6-well plates using FuGene 6 reagent (Roche; 3 ml FuGene/1 mg DNA). The MRTU constructs are regulated by a cis-regulating element (promoter). […] A major difference between the CIS and TRANS system is that in CIS activities of endogenous TFs are measured, whereas the TRANS assay evaluates changes in activities of exogenous, chimeric NR-Gal4 proteins. […] At the end of 24 hour incubation, total RNA was isolated using TriZol reagent (Invitrogen). The isolated RNA is then reverse-transcribed using oligo(dT) primer and Mo-MLV reverse transcriptase (Invitrogen) with DNAse I (Ambion) treatment for 30 min. The one-tenth of the produced cDNA was amplified by PCR using Taq DNA polymerase (Invitrogen) and two reporter sequence-specific primers. The PCR products were fluorescently labeled by primer extension with 6-arboxyfluorescein (6-FAM) 5'-labeled reporter sequence-specific primer (2 min at 95 C, 20 s at 68 C and 10 min at 72 C) and these products were digested with 5U of HpaI (New England Biolabs) for 2h at 37 C. The fragments were purified using Qiaquick PCR columns (Qiagen), analyzed on an ABI 3130xL genetic analyzer (Applied Biosystems) with peak positions identified by using a set of X-rhodamine (ROX)-labeled MapMarker1000 molecular weight standards (BioVentures). The raw capillary electrophoresis data was processed using Attagraph software (Attagene).
On to `CC(=O)c1ccc2c(c1)CCCC2`, for which the outcome was inactive.

`Cc1ccccc1C`: the compound was called inactive.

As for `CCCCCCCCCCC=CC#N`, the call was inactive.

Consider `CCCCCC/C=C\CCCCCCCC(=O)O`, for which the compound was classed as inactive.

With `C=CCOc1c(Br)cc(Br)cc1Br`, the compound was classed as inactive.

For `CC(C)CC(O)Cc1ccccc1` (stereo not given), the compound was called inactive.

Turning to `CCOc1ccc(N)c([N+](=O)[O-])c1`, the compound was called inactive.

With `CC=CCO`, the call was inactive.

For the compound `Nc1nc2ccccc2[nH]1`, the compound was classed as inactive.

For the compound `C[Si](C)(C)O[Si](O)(O)O`, the compound was called inactive.

Regarding `CC/C=C\CCOC(=O)CCCCC`, the compound was called inactive.

Regarding `CCC(C)(C)C1CCCCC1OC(C)=O` (stereo not given), the result was inactive.

On to `CC=C1CC2C=CC1C2` (stereo not given), for which the compound was classed as inactive.

`CNC(=S)NN`: the result was inactive.

With `O=S(=O)(Oc1ccc(Cl)cc1Cl)c1ccccc1`, the call was inactive.

As for `Cn1c(=O)[nH]c2ncn(C)c2c1=O`, the outcome was inactive.

Turning to `Cc1cc(C)c(C(=O)O)c(C)c1`, the compound was classed as inactive.

Turning to `O=C(Nc1cccc(C(F)(F)F)c1)c1cc(Br)cc(Br)c1O`, the AC50 was 78.9 µM (active).

Consider `CC1(C)S[C@@H]2[C@H](NC(=O)COc3ccccc3)C(=O)N2[C@H]1C(=O)O`, for which the result was inactive.

For `Cc1ccc2oc(=O)ccc2c1`, the call was inactive.

`CC/C=C\C/C=C\C/C=C\CCCCCCCC(=O)O`: the AC50 is 100 µM (active).

As to `CC(CC=O)c1ccccc1` (stereo not given), the compound was called inactive.

Turning to `C=CC=CC=CCCCCC`, the call was inactive.

For the compound `CC1(C)O[C@@H]2C[C@H]3[C@@H]4C[C@H](F)C5=CC(=O)CC[C@]5(C)[C@H]4[C@@H](O)C[C@]3(C)[C@]2(C(=O)CO)O1`, the compound was called inactive.

For `CC1OC1C1CCC2(C)OC2C1` (stereo not given), the compound was called inactive.

As to `Cc1ccc2c(c1)C(=O)c1ccccc1C2=O`, the compound was called inactive.

In the case of `C=C[Si](C)(C)O[Si](C)(C)C=C`, the outcome was inactive.

With `CC1=NC(C)OC1C` (stereo not given), the outcome was inactive.

In the case of `CC(=O)OCc1ccco1`, the compound was classed as inactive.

`O=C(O)CCCC[C@@H]1SC[C@@H]2NC(=O)N[C@@H]21`: the compound was called inactive.

`O=C1CCCCCN1SSN1CCCCCC1=O`: the half-maximal activity concentration (AC50) was 156 µM (active).

As for `CC(=O)Oc1ccc(C(C)=O)cc1`, the result was inactive.

Turning to `CCc1ccc2c(c1)C(=O)c1ccccc1C2=O`, the call was inactive.

For `c1ccc(CNCc2ccccc2)cc1`, the compound was called inactive.

For `CC(CC=O)CCCC(C)(C)O` (stereo not given), the compound was classed as inactive.

With `O=C(/C=C/C=C/c1ccc2c(c1)OCO2)N1CCCCC1`, the call was inactive.

As to `c1cc(N(CC2CO2)CC2CO2)ccc1OCC1CO1` (stereo not given), the AC50 is 46.4 µM (active).

Consider `O=C(O)CC(C(=O)O)C(CC(=O)O)C(=O)O` (stereo not given), for which the compound was classed as inactive.

For `CCCCCCCCC(=O)OCC`, the compound was called inactive.

Take `N#[N+]c1ccc2c(S(=O)(=O)[O-])cccc2c1O`: the compound was classed as inactive.
